Over roughly 33,000 sequences, “e-score” has its median near -0.037; the highest 2% begin near 0.34. This is one part of a sample in which the highest values are shown more often than they occur.

This experiment addresses T1, GST-Rok (full length) (Bacillus subtilis subsp. subtilis str. …, UniProt O34857 1-191).
T1 sequence: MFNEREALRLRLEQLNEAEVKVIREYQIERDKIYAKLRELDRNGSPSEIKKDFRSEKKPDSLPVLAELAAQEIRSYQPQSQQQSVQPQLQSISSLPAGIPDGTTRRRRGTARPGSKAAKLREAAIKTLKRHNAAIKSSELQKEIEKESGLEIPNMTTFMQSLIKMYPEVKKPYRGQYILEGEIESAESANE
Nature of the experiment: protein binding microarray; Rok is a gene silencer of Bacillus subtilis; high values mean tight binding. Conditions: protein: recombinant; tags: GST (pTH5325, pDEST15-Magic modified); dsDNA, one strand shown. The procedure, abridged: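 Every oligonucleotide joins a 25-mer constant primer to a 35-mer variable part drawn from a de Bruijn sequence of order 10, so each non-palindromic 8-mer appears at least 32 times and each palindromic 8-mer 16 times. The preference for every 8-mer is reported as a unitless, rank-based enrichment score (E-score). This score spans 0.5 for the most favored 8-mer to −0.5 for the most disfavored.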
For GCATTCCA, the binding signal turned out to be -0.149 E-score.

Consider CGTAAATA, for which the binding signal was determined as 0.343 E-score.

With GATATGGA, the binding signal stood at 0.139 E-score.

In the case of AAGGTAGG, the binding signal was 0.133 E-score.

Regarding AATCTATG, the binding signal amounted to 0.174 E-score.

Consider CTACTAAC, for which the binding signal is 0.324 E-score.

On to GAAAACCA, for which the binding signal is -0.118 E-score.

GTGATTCA: the binding signal is -0.0295 E-score.

With CTTTACGA, the binding signal was determined as 0.0116 E-score.

In the case of GGTAGCGA, the binding signal worked out at 0.0576 E-score.

Consider ACTAGTGA, for which the binding signal is 0.172 E-score.

Consider CAATCTAC, for which the binding signal turned out to be 0.365 E-score.

Turning to CAAACAAC, the binding signal came out at 0.00627 E-score.

As for GTGTAGAA, the binding signal worked out at 0.292 E-score.

TATACACA: the binding signal is 0.2 E-score.

Take ATTCGAAA: the binding signal was 0.159 E-score.

As to AGGCCGTA, the binding signal was -0.152 E-score.

As for CTATAGTC, the binding signal worked out at 0.096 E-score.

Take ACCAATCC: the binding signal was 0.0382 E-score.

For the sequence CAATAGTC, the binding signal was 0.101 E-score.

For the sequence AGCTACCG, the binding signal is 0.309 E-score.

As for TGATAGAA, the binding signal is 0.388 E-score.

Take ATATTAAC: the binding signal was 0.298 E-score.

As to AAATATAG, the binding signal is 0.317 E-score.

With CAAATGTA, the binding signal turned out to be 0.289 E-score.

In the case of AAGCAAGG, the binding signal was -0.19 E-score.

Consider ATGGTAGC, for which the binding signal was 0.287 E-score.

Take ATGGTAGA: the binding signal stood at 0.444 E-score.

In the case of AGAATCCT, the binding signal worked out at 0.0705 E-score.

With CGCAGACA, the binding signal came to -0.162 E-score.

For the sequence CCTGTAAG, the binding signal is -0.159 E-score.

With AAAGAACA, the binding signal was found to be -0.199 E-score.

For ACTATTGC, the binding signal is 0.401 E-score.

On to GTTAATAA, for which the binding signal is 0.303 E-score.

With ATGTCCGG, the binding signal was -0.00967 E-score.

Turning to AGCTACAA, the binding signal came to 0.205 E-score.

As to AGGATTTA, the binding signal was 0.0716 E-score.

AGTTTGTA: the binding signal was found to be 0.391 E-score.

Take GCATCGAC: the binding signal is 0.0744 E-score.

For the sequence CAATCTAA, the binding signal came to 0.172 E-score.

Take TACTATGA: the binding signal was found to be 0.228 E-score.

With AGTTTGTC, the binding signal is 0.0187 E-score.

Consider ACCGTACT, for which the binding signal was found to be 0.0822 E-score.

For the sequence CACTAATG, the binding signal turned out to be 0.154 E-score.

Consider GCAATGTA, for which the binding signal is 0.23 E-score.

As to CGTCCTAA, the binding signal was -0.0629 E-score.

Regarding CTAAACTC, the binding signal is 0.235 E-score.

Consider TGGTAAAA, for which the binding signal came to 0.354 E-score.

Consider ACTGGCCG, for which the binding signal amounted to 0.00991 E-score.

Regarding CGCTAGTA, the binding signal amounted to 0.31 E-score.

With AATTACCG, the binding signal was determined as 0.32 E-score.

As to CGGTGAAC, the binding signal was 0.00962 E-score.

Take CAAGTACA: the binding signal was 0.165 E-score.

In the case of ATACTATA, the binding signal was 0.396 E-score.

In the case of AGTAGGAA, the binding signal amounted to 0.231 E-score.

As to GCCATTCA, the binding signal was 0.0688 E-score.

Regarding AGTATTTG, the binding signal is 0.31 E-score.

As to TAATTTAA, the binding signal is 0.356 E-score.

Regarding AAATTACG, the binding signal was 0.194 E-score.

In the case of ATGGACAT, the binding signal worked out at 0.0858 E-score.

As to ACCGAGCG, the binding signal was -0.175 E-score.

As to CAAAATAC, the binding signal amounted to 0.351 E-score.

As to ACATGCTA, the binding signal turned out to be 0.365 E-score.

Take AAATAATA: the binding signal was 0.312 E-score.

For ACTACAAG, the binding signal turned out to be 0.22 E-score.

Regarding AACTACCG, the binding signal was 0.417 E-score.

Consider ATTAGATC, for which the binding signal is 0.293 E-score.

On to GCTAGTTA, for which the binding signal came to 0.337 E-score.

For ATATTAAA, the binding signal is 0.377 E-score.

Turning to CTTCATAC, the binding signal came to 0.0169 E-score.

For the sequence CGTGCCTA, the binding signal is -0.0621 E-score.

In the case of AGATATCC, the binding signal is -0.0591 E-score.

For the sequence ACAAATTG, the binding signal was -0.0361 E-score.

Take GACAGAAC: the binding signal was -0.0014 E-score.

For the sequence AGCACTGC, the binding signal was -0.181 E-score.

AAATAGCG: the binding signal was found to be 0.0843 E-score.

For TACCTATA, the binding signal amounted to 0.37 E-score.

With TGAACCCA, the binding signal is -0.0568 E-score.

On to GAGCGAGA, for which the binding signal worked out at -0.17 E-score.

Turning to CTACTTAA, the binding signal turned out to be 0.372 E-score.

For the sequence AACCCAGG, the binding signal amounted to -0.0972 E-score.

With AACGACGA, the binding signal was 0.183 E-score.

Take GATAGTCA: the binding signal is 0.0302 E-score.

As for CAGCATTC, the binding signal was 0.0234 E-score.

Take CATATAGA: the binding signal turned out to be 0.133 E-score.

As for ATAATATA, the binding signal is 0.453 E-score.

Regarding AAATATCA, the binding signal was 0.271 E-score.

Take GTGTACAA: the binding signal is 0.167 E-score.

Turning to CAACTACC, the binding signal turned out to be 0.303 E-score.

As for CAAAGTTA, the binding signal is 0.0253 E-score.

Regarding CTAAAATA, the binding signal amounted to 0.262 E-score.

Take ATATACTA: the binding signal was found to be 0.409 E-score.

Turning to CGTACTTA, the binding signal worked out at 0.264 E-score.

CATACTAC: the binding signal came out at 0.376 E-score.

As to AGGCTTCG, the binding signal is -0.0947 E-score.

With GTACTACA, the binding signal is 0.314 E-score.

Take ACCTACTG: the binding signal was 0.295 E-score.

As for CCAACTGC, the binding signal was determined as -0.00979 E-score.

Take GGGAATGA: the binding signal was -0.0881 E-score.

Consider TCGTTCAA, for which the binding signal came to 0.0056 E-score.

As for ATACCTAT, the binding signal turned out to be 0.333 E-score.

For the sequence GATATCTA, the binding signal stood at 0.4 E-score.

Consider ATTATAGG, for which the binding signal was 0.285 E-score.

As for GGAATGTA, the binding signal was determined as 0.103 E-score.

As for GGTATAGA, the binding signal was 0.222 E-score.

For TACTAATA, the binding signal came to 0.346 E-score.

As to AAAAAGTT, the binding signal was 0.0934 E-score.

With GGGAAATA, the binding signal was 0.127 E-score.

With GTTTCCAA, the binding signal is 0.0167 E-score.

For the sequence CTATAGAA, the binding signal was 0.275 E-score.

The record behind these values is PMC6212790, “How bacterial xenogeneic silencer rok distinguishes foreign from self DNA in its resident genome”.
